Source: PubChem BioAssay (NCI)
The panel holds about 79,000 compounds, 15% with a hit somewhere; the sample as a whole holds those more often. Cut-off read from the data, not from the text of the source: active = growth inhibition above about 70%; inactive = the rest.

Tests used:
[1] = NCI Yeast Anticancer Drug Screen. Data for the rad50 strain (AID 155);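 note: 0% = growth of vehicle-only cultures of the same strain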; details: S. cerevisiae rad50 strain growth inhibition; at 50.0 µM; hits give high values
In short: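 DNA repair mutant yeast, compound exposure, growth read-out; inhibition is taken relative to vehicle.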

[2] = NCI Yeast Anticancer Drug Screen. Data for the mec2-1 strain (AID 157); details: S. cerevisiae mec2-1 strain, at 50.0 µM, hits give high values
In short: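 Strain: mec2-1 (DNA repair/cell cycle alteration). Compound exposure, then growth measured; inhibition expressed relative to vehicle.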

[3] = NCI Yeast Anticancer Drug Screen. Data for the sgs1 mgt1 strain (AID 161);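 note: 0% = growth of cultures given vehicle only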; details: S. cerevisiae sgs1 mgt1 strain, at 50.0 µM, hits give high values
In short: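 Mutant yeast exposed to compound; growth scored against vehicle-only wells.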

[4] = NCI Yeast Anticancer Drug Screen. Data for the cln2 rad14 strain (AID 165);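 note: 0% = growth equal to vehicle treated cultures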; details: S. cerevisiae cln2 rad14 strain, at 50.0 µM, hits give high values
In short: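 Compounds are applied to the cln2 rad14 yeast strain, and growth is then compared with that of vehicle-treated cultures to give inhibition.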

[5] = NCI Yeast Anticancer Drug Screen. Data for the bub3 strain (AID 167); details: S. cerevisiae bub3 mutant strain, at 50.0 µM, hits give high values
In short: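 In this screen, a yeast mutant lacking normal mitotic checkpoint function is challenged with compound. Relative growth versus vehicle gives the inhibition value.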

[6] = NCI Yeast Anticancer Drug Screen. Data for the mlh1 rad18 strain (AID 175); details: S. cerevisiae mlh1 rad18 strain growth inhibition; at 50.0 µM; hits give high values
In short: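 Read-out is yeast growth inhibition, calculated against vehicle-only controls. The compound was applied to a strain engineered with DNA damage repair alterations.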

Measured: growth inhibition

COc1ccc(C(C#N)C(=O)C(=O)Nc2ccc(Cl)cc2C)cc1OC (stereo not drawn)
inactive: [1] -19.9% | [2] 17.9% | [3] 24.6% | [4] -14.2% | [5] 2.65% | [6] 16.9%

CCCNC(=O)c1cccc2c1-c1ccccc1C2=O
inactive: [1] -0.55% | [2] 3.85% | [3] -2.65% | [4] -1.7% | [5] 4.65% | [6] -1.45%

CCOC(Cn1ncc(C#N)c1N)OCC
inactive: [1] -13.7% | [2] -7.75% | [3] -25.5% | [4] -15.9% | [5] -5.95% | [6] 5.65%

Cc1nn(C(=O)c2ccc(Cl)cc2)c2c1C(c1ccc(Cl)cc1)SC(N)=N2 (stereo not drawn)
inactive: [1] 9.95% | [2] -21.2% | [3] 31.4% | [4] -24.9% | [5] -19.4% | [6] 12.9%

Nn1nc2ccccc2n1
inactive: [1] -0.15% | [2] 0.2% | [3] -11.1% | [4] 1.6% | [5] 0.75% | [6] 1.45%

CC(=O)c1c(C)cc2cccc(OC3OC(CO)C(O)C(O)C3O)c2c1O (stereo not drawn) (tested in a mixture with another compound)
inactive: [1] 9.1% | [2] 8.2% | [3] -18.6% | [4] 0% | [5] -7.25% | [6] -56.3%

NS(=O)(=O)c1ccc(Nc2c3ccccc3nc3ncccc23)cc1
inactive: [1] -6.85% | [2] 7.35% | [3] 13.9% | [4] -11.8% | [5] 9.2% | [6] 16.9%

Cc1nc(N)nc(C)c1N=Nc1cccc(Cl)c1
inactive: [1] 2.05% | [2] 11.6% | [3] 9.35% | [4] -32.8% | [5] 21.6% | [6] 3.85%

CC(=O)N(C(=O)CC(=O)N1N=C(c2ccccc2)C(N=Nc2ccccc2[N+](=O)[O-])C1=O)c1ccc(Cl)cc1 (stereo not drawn)
inactive: [1] -4.3% | [2] -21.8% | [3] -0.2% | [4] -37% | [5] -27.2% | [6] -19%

Nc1cc2c(cc1Br)-c1ccc(Cl)cc1C2=O
inactive: [1] 1.2% | [2] 5% | [3] 7.3% | [4] -54.4% | [5] 0% | [6] -0.5%

CC(C)(C)NC(=O)Oc1ccc(-c2ccccc2)cc1
inactive: [1] 4.75% | [2] 26.6% | [3] 33% | [4] -4.45% | [5] 18.2% | [6] 32.9%

Cc1ccc(NC(=S)Nc2ccccc2F)cc1
inactive: [1] -8% | [2] -13.2% | [3] -2.2% | [4] -28.8% | [5] 43.5% | [6] 10%

CC1=CC(O)(c2ccccc2)C(N2CCOCC2)N1O (stereo not drawn)
inactive: [1] -2.85% | [2] -25.6% | [3] -3.5% | [4] 13.6% | [5] 23.4% | [6] -8.55%

COc1c(Cl)cc(Cl)c(C)c1C(C)C(=O)O (stereo not drawn)
inactive: [1] 21.4% | [2] 5.85% | [3] 2.6% | [4] 16.3% | [5] 25.5% | [6] 10.9%

CC1c2[nH]c3ccccc3c2CC1C(=O)O (stereo not drawn)
inactive: [1] 10.3% | [2] 12.6% | [3] 5.25% | [4] -13.2% | [5] -9.8% | [6] -5.35%

CC(=O)OC(OC(C)=O)c1cccc2ccccc12
inactive: [1] 3.05% | [2] -9.3% | [3] -5.8% | [4] -15.9% | [5] 16.9% | [6] -3.9%

c1ccc(-c2ccc3c(c2)NCCN3)cc1
inactive: [1] -3% | [2] 9.35% | [3] -13.6% | [4] -4.35% | [5] 7.25% | [6] 21.4%

C[C@@H]1C[C@H](C)OC(CO)O1 (stereo partly drawn) (tested in a mixture with another compound)
inactive: [1] 13.4% | [2] -1.3% | [3] 0.25% | [4] 12.2% | [5] -12.6% | [6] 19.3%

CCOC(=O)C(CCCOC1CCCCO1)(C(=O)CC)c1ccccc1 (stereo not drawn) (tested in a mixture with another compound)
inactive: [1] 25.4% | [2] -7.05% | [3] -6.25% | [4] 2.3% | [5] 1.9% | [6] -3.05%

Oc1ccccc1C=Nc1ccccc1
inactive: [1] 29% | [2] 1.95% | [3] 0% | [4] 6.8% | [5] -1.25% | [6] -2.4%

CC(C)(C)OC(=O)NO
inactive: [1] -0.6% | [2] 2.9% | [3] 0% | [4] 1.75% | [5] 5.05% | [6] 4.7%

COc1cc2c(cc1O)C1CC(CC3CCCCN31)OC(=O)/C=C\c1ccc(O)c-2c1 (stereo not drawn)
inactive: [1] -28.1% | [2] -48.3% | [3] -31.2% | [4] 20.8% | [5] -43.9% | [6] -54.2%

Cc1ccc(S)c(C(O)(C(F)(F)F)C(F)(F)F)c1
inactive: [1] -4.75% | [2] 3.65% | [3] 11.7% | [4] 3.55% | [5] 8.3% | [6] 23.2%

CCCCCCCNC1=C(O)c2ccccc2C(=O)C1=O
inactive: [1] -11.4% | [2] 15.8% | [3] 2.2% | [4] -44.2% | [5] 12.3% | [6] 6.2%

Oc1cc2c(cc1C(c1ccc(Cl)cc1)N1CCCCC1)OCO2 (stereo not drawn)
inactive: [1] 9.65% | [2] -1.6% | [3] 1.25% | [4] -6.4% | [5] 11.1% | [6] 5.75%

CCOC(=O)/C=C(/C)N
inactive: [1] -19.1% | [2] -7.25% | [3] -14.2% | [4] 8.45% | [5] 1.85% | [6] -0.75%

CCCNC(=S)/N=C/c1c(O)cc(C)oc1=O
inactive: [1] -51.6% | [2] -65.6% | [3] -24.2% | [4] -0.3% | [5] -18.5% | [6] -42.2%

Cc1ccc(S(=O)(=O)OC2C3OC(C)(C)OC3OC2C(c2cc(O)c3c(c2O)C(=O)c2ccccc2C3=O)c2cc(O)c3c(c2O)C(=O)c2ccccc2C3=O)cc1 (stereo not drawn)
inactive: [1] -35.5% | [2] -25.6% | [3] -11.6% | [4] -5% | [5] -8.2% | [6] -25.1%

COc1cc(COC(=O)Nc2ccccc2F)cc(OC)c1OC
inactive: [1] -4.9% | [2] -19.1% | [3] 7.25% | [4] 5.85% | [5] 19.6% | [6] -10%

Cc1onc(-c2c(F)cccc2Cl)c1C(=O)Nc1cc2cc([N+](=O)[O-])ccc2oc1=O
inactive: [1] 12.3% | [2] -13.7% | [3] 2.3% | [4] 8.15% | [5] 2.8% | [6] 12.5%

CCOC(=O)C(C(=O)OC(c1ccccc1)c1ccccc1)(C(c1ccccc1)c1ccccc1)C(c1ccccc1)c1ccccc1
inactive: [1] 0.45% | [2] 18% | [3] 1.65% | [4] -9.25% | [5] -1.4% | [6] -10.8%

CC(=O)Nc1cc([N+](=O)[O-])ccc1CC(O)c1ccccc1 (stereo not drawn)
inactive: [1] -2.25% | [2] -17.1% | [3] -4.1% | [4] -15.5% | [5] -1% | [6] -16.4%

CCCCCCCCCCCCCCCCSc1cccc(C)c1
inactive: [1] 17.7% | [2] 3.65% | [3] 22.1% | [4] -13.2% | [5] 1.3% | [6] 17.1%

CC(=O)NNC(=S)/N=C\c1c(O)c2ccccc2oc1=O
inactive: [1] -50.5% | [2] -45.6% | [3] -34.2% | [4] -13.2% | [5] -38.5% | [6] -37.9%

CC1=C(C(=O)NCc2ccccc2)C(c2ccc(Cl)c(Cl)c2)C(C(=O)NCc2ccccc2)=C(C)N1
inactive: [1] -10.9% | [2] 12.2% | [3] -21.1% | [4] 21.2% | [5] -12.4% | [6] -18.9%

CCOc1ccc(CCC(=O)O)cc1
inactive: [1] 3.55% | [2] -9% | [3] -1.65% | [4] 2.8% | [5] -6.1% | [6] 12.1%

c1ccc(-c2c(-c3cccs3)[nH]c(-c3cccs3)c2-c2ccccn2)nc1
inactive: [1] -6.7% | [2] 17.1% | [3] 45.7% | [4] -29.4% | [5] -6.6% | [6] -57%

COc1ccc(-c2nc(-c3cc4ccccc4oc3=O)cs2)cc1
inactive: [1] 13.1% | [2] 13.6% | [3] -12.1% | [4] 7.7% | [5] -18.4% | [6] -35.1%
